This is one part of a sample in which hits are shown more often than they occur.
Shiga toxin inh: inhibitors of Shiga toxin in Vero cells. Vero cells, Shiga toxin protein synthesis inhibition reporter. inhibition, % at 38.7 µM. 9.2% of 290,000 active. AID 2315; in the data active = inhibition mostly above about 28%, no sharp cut-off; inactive = mostly below about 43%; also: 0% is about no effect
Giardia FBPA inh: blocks Giardia fructose-bisphosphate aldolase activity; Potency, µM (titrated, usually from 59.6 µM), inactives show at the top dose activity, negative = inhibition, most hits filed as inhibitors; AID 2451; 0.71% of 290,000 active; purified Giardia FBPA; A8B2U2; also: potency is read from the fitted curve at half-maximal effect; % is scaled to controls: 0 for no effect and ±100 for the full control effect; nearly all actives have a fitted effect of over 55% in size
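40 nM FBPA preincubated 10 min at RT with compound (up to 57.5 uM final), then substrate plus GAPDH/TPI/NAD/arsenate coupling and diaphorase/resazurin added. Fluorescence read after 20 min at RT, 525/598 nm.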
Cycloheximide cs: affects cycloheximide protein synthesis inhibition readout, counter-screen | cell reporter, cycloheximide protein synthesis inhibition counterscreen | max response, % | 12% of 300,000 active | AID 2314; in the data active = max response mostly above about 13%, no sharp cut-off; inactive = mostly below about 14%; also: read at 38.3 µM for the half of the compounds with a filed dose; 0% is about no effect
RE007 growth inh: less growth of the S. pombe RE007 Vpr strain; S. pombe RE007 Vpr strain, BacTiter-Glo ATP luminescence, 24 h; Potency, µM (series often up to 92.2 µM), without a hit: at the highest dose activity change, negative = less growth, actives largely listed as inhibitors; AID 651644; 0.21% of 360,000 active; active = well fitted falling curve with a large enough effect; inconclusive = small, poorly fitted or top-dose-only effect; inactive = no such curve, though single readings can be large or run the other way; also: potency is read from the fitted curve at half-maximal effect; % is scaled to controls: 0 for no effect and ±100 for the full control effect; nearly all actives have a fitted effect of over 50% in size
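Fission yeast RE007 carrying one integrated HIV-1 vpr copy, seeded at OD 0.01 in PMG+AL medium with 23 nL pinned compound. Grown 24 h at 30 degrees; viability read by BacTiter-Glo luminescence after 5 min.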
LmPK inh: LmPK (Leishmania mexicana) enzyme inhibition | Q27686 | Potency, µM (titrated, usually from 57.5 µM), inactives show top-dose activity change, negative = inhibition, hits mostly inhibitors | 0.37% of 290,000 active | purified LmPK, Kinase-Glo ATP luminescence, 1 h; also: potency is read from the fitted curve at half-maximal effect; % is scaled to controls: 0 for no effect and ±100 for the full control effect
Target sequence (Q27686 whole entry, looked up): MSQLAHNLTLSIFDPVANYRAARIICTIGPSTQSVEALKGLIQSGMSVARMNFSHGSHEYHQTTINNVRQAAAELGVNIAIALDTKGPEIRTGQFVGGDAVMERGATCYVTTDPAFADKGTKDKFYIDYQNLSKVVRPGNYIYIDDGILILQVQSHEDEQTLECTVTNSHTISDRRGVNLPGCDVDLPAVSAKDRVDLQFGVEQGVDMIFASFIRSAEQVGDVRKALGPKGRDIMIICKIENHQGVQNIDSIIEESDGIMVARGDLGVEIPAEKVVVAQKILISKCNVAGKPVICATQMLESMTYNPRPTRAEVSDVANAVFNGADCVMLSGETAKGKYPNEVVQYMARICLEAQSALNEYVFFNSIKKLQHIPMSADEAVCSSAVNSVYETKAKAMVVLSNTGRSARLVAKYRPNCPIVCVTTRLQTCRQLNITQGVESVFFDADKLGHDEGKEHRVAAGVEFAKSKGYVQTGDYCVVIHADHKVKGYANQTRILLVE
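Kinase-Glo luminescence read after 1 h RT reaction of 0.1 nM LmPK with 0.5 mM PEP and 0.1 mM ADP. Activity scaled between uninhibited and enzyme-free controls.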
TbPYK inhibitor: inhibitors of Trypanosoma brucei pyruvate kinase. Q57TT1. AID 624173. TbPYK enzyme, Kinase-Glo Plus ATP luminescence, 45 min. 0.12% of 410,000 active. Potency, µM (series often up to 76.8 µM), for the others: at the highest dose activity, negative = inhibition, most hits filed as inhibitors; also: potency is read from the fitted curve at half-maximal effect; % is scaled to controls: 0 for no effect and ±100 for the full control effect; nearly all actives have a fitted effect of over 50% in size
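Glycolytic pyruvate kinase of T. brucei was incubated with substrate, test compound and 130 uM ADP for 45 minutes at room temperature. Luminescent Kinase-Glo Plus signal was measured after 10 minutes.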
* = called active by the depositor; ? = inconclusive; · = not tested or not shown; [ ] = remark or other dose. Unless noted, calls follow the shape of the dose curve; as a rule, active = well fitted curve in the direction sought with a large enough effect; inconclusive = small, poorly fitted or top-dose-only effect, or another doubt; inactive = no such curve, though single readings can be large; an effect the other way counts as inactive or inconclusive.

SMILES	Shiga toxin inh	Giardia FBPA inh	Cycloheximide cs	RE007 growth inh	LmPK inh	TbPYK inhibitor
COc1ccc(Cn2c(=O)c3cccnc3n(Cc3cccc(F)c3)c2=O)cc1	·	·	·	·	·	-1%
COc1ccc(CNC(=O)Nc2cccs2)cc1OC	20	-6%	-1	3%	3%	-14%
COc1ccc(CCn2c(=O)[nH]c3cc(C(=O)NCCc4ccccc4)ccc3c2=O)cc1OC	25*	9%	25*	·	0%	·
CCCNC(=O)CSc1nccn1Cc1ccco1	-9	-1%	7	-4%	0%	2%
CN(C)c1ccc(-c2noc(-c3ccccc3O)n2)cc1	126*	3%	47*	1%	-10%	-1%
Cc1cccc(NC(=O)c2c(C)nc3ccccn23)c1	80*	-5%	29*	12%	-3%	-2%
CC(Oc1ccccc1)C(=O)Nc1ccc(C(=O)OCc2cc(=O)n3nc(C(C)C)sc3n2)cc1 (stereo not given)	·	·	·	·	·	5%
c1ccc(-c2n[nH]c(-c3ccccn3)n2)cc1	63	-18%	24*	-27%	?	-7%
Cc1ccc2oc(C(=O)N(Cc3sccc3C)C3CCS(=O)(=O)C3)c(C)c2c1 (stereo not given)	·	·	·	·	·	1%
CCc1ccc(NC(=O)N2CCC(c3ccccc3)C2)cc1 (stereo not given)	108*	0%	39*	9%	-4%	3%
COc1ccc(/C(=N\Nc2ccccc2C(=O)O)c2ccccc2)cc1	169*	1%	29*	?	14%	-3%
COc1ccccc1C(=O)N/N=C(\C)CC(=O)Nc1ccc(Cl)cn1	50*	-1%	37*	-7%	-5%	0%
Clc1ccc(Cn2ccc(C3CC3)n2)cc1	66*	1%	31*	-22%	8%	9%
O=C(COC(=O)c1ccccc1)NC1CCCCCC1	·	·	·	-7%	·	2%
COc1cccc(-c2nnc(-c3ccc(C)o3)o2)c1	29*	25%	27*	-16%	?	3%
Cc1sc(NC(=O)c2ccco2)c(CN2CCN(c3ccccn3)CC2)c1C	54	-16%	32*	8%	4%	4%
O=C(NC1CCCCC1)c1ccc2c(c1)OCO2	84*	-1%	26*	-18%	-6%	-2%
CCCNC(=O)c1cc(-c2ccc(Br)cc2)on1	66*	8%	34*	7%	0%	2%
C=CCNC(=O)COc1ccc(Oc2ccccc2)cc1	64*	-12%	52*	31%	-1%	0%
Cc1cc2c(sc3ccccc32)c(C)n1	39	-6%	8	-17%	-4%	-3%
Cn1c(-n2cccc2)c(-c2c(-c3ccc(F)cc3)[nH]c3c2c(=O)[nH]c(=O)n3C)c(=O)[nH]c1=O	·	·	·	·	·	-5%
COc1ccccc1OCCOC(=O)Nc1ccccc1	26*	-1%	13*	18%	0%	-4%
NC(=O)c1ccccc1NC(=O)/C=C/c1cccc(Cl)c1	118*	0%	45*	-12%[3.69 µM]	0%	·
COc1ccc(OC)c(NC(=O)CSc2nc3n[nH]c(C)c3c(=N)n2-c2cccc(Cl)c2C)c1	-2	-3%	25*	7%	11%	-3%
COc1cccc(C2=NOC(C(=O)Nc3ccc(OC)c(OC)c3)C2)c1 (stereo not given)	7	-10%	17*	3%	-1%	-2%
SMILES	Shiga toxin inh	Giardia FBPA inh	Cycloheximide cs	RE007 growth inh	LmPK inh	TbPYK inhibitor
C=CCc1ccc(OCCn2cccc2C=O)c(OC)c1	116*	-7%	49*	0%	2%	3%
COc1ccc(-c2nnc(N(C)C(=O)C3CCOC3)s2)cc1 (stereo not given)	·	·	·	-3%	·	6%
O=C(CC1Sc2ccccc2NC1=O)Nc1cccnc1 (stereo not given)	-3	0%	-5	5%	-5%	3%
CC1=C(c2ccc(C)c(C)c2)S(=O)(=O)N=C1N1CCC(C(=O)Nc2cccc(F)c2)CC1	·	·	·	·	·	4%
CC[C@H]1[C@@H]2C=C[C@@H]3[C@H]4C/C=C\C(=O)NCCC[C@@H]5NC(=O)C(=C5O)C(=O)CC[C@@H]4C[C@@H]3[C@H]2C[C@H]1C	-25	5%	-11	·	·	·
Cc1ccc(SCC(Cc2ccccc2)N2CCN(C)CCC2=O)cc1 (stereo not given)	2	5%	-2	·	·	·
COCC1CCN(C(=O)c2oc3c(F)cccc3c2C)C1 (stereo not given)	33*	-4%	23*	-10%	-1%	2%
CCCOc1ccc(CNC(=O)C2CCN(C(=O)c3sccc3-n3cccc3)CC2)cc1	·	·	·	·	·	2%
N/C(=N\NC(=O)c1cccs1)c1cc2cc(Cl)ccc2oc1=O	49*	-15%	36*	-9%	-4%	4%
CCCCC(=O)Nc1nnc(S(=O)(=O)N(C)Cc2ccc(Cl)cc2)s1	·	·	·	·	·	1%[15.4 µM]
COc1cc(C(=O)NC(C)c2cnn(-c3ccccc3C)c2C)cc(OC)c1OC (stereo not given)	41	5%	15*	0%	-2%	0%
CCN(CC)S(=O)(=O)c1ccc(-c2nnc(SCC(=O)Nc3nc(C)cs3)o2)cc1	-26	-1%	-2	-18%	5%	3%
CCOc1cccc(/C=N/NC(=O)c2cc(C3CC3)[nH]n2)c1O	2	-26%	18*	-8%	2%	-10%
O=C(CSc1ccccc1)N1CCN(S(=O)(=O)c2cccs2)CC1	18	·	5.9*	15%	3%	0%
c1nc2nc3c(c(N4CCOCC4)n2n1)CCCC3	13	3%	1	10%	-2%	0%
c1ccc(CNc2ccc3c(c2)ncn3C2CCCCC2)nc1	46*	1%	22*	13%	-10%	-4%
O=C(Nc1ccc2c(c1)OCCO2)c1cc2sccc2n1Cc1ccccc1	126*	·	24	17%	4%	2%
Cc1cccc(N2CCN(C(=O)/C=C/c3cccs3)CC2)c1C	64*	-1%	44*	-18%	0%	-2%
O=C(CN1CCN(c2ccc(O)cc2)CC1)N1CCc2ccccc21	-6	-21%	-4	1%	-22%	?
O=C(NCc1ccco1)c1ccc(C(=O)NCc2ccco2)s1	-45	2%	-12	5%	-6%	?
NC(=O)Nc1ccc2c(c1)OCCO2	103*	0%	52*	10%	5%	0%
CN(C)c1ccc(-c2cc[nH]c(=O)c2N)cc1	3	·	23	·	·	·
COc1ccc(-c2csc(N3CCSCC3)n2)cc1	95*	2%	56*	-8%	0%	?
Cc1cc(C)cc(NC(=O)CCc2c(C)nn(-c3ccc(N4CCCC4)nn3)c2C)c1	·	·	·	·	·	5%
Cc1cccc(NC(=O)CS(=O)(=O)c2nc(-c3ccccc3)cn2-c2cccc(Cl)c2)c1C	·	·	·	·	·	0%

Source: PubChem
